# Assay results from the supplement of paper PMC5734697.
# Test system: Caenorhabditis elegans
# Test: growth (movement index) relative to DMSO control, secondary screen (log2 fold change); higher = more growth (less anthelmintic activity)
# Details: 10 µM, 5 days, 20 °C, stage: L1 start
# Description: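 C. elegans growth assay: synchronised L1 larvae (~20 per well) in S-complete medium with HB101 E. coli were grown in 96-well plates with Pathogen Box compound at 10 µM (1% DMSO) for 5 days at 20 °C. Motility/growth was quantified by whole-plate movie imaging (INVAPP/Paragon movement index). The score is the log2 fold change of the median movement of 5 replicate wells (on different plates) relative to DMSO-only wells. The secondary screen retested the top 20 hits with the same library material (n = 5, 10 µM).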
row,SMILES,growth (log2)
1,CC1(C)OB(O)c2ccc(C3=NOC(c4cc(Cl)c(F)c(Cl)c4)(C(F)(F)F)C3)cc21 (configuration not stated),-0.316
2,CCc1nn(C)c(C(=O)NCc2ccc(Oc3ccc(C)cc3)cc2)c1Cl,-10.6
